A short description of assay [1]: NCI Yeast Anticancer Drug Screen. Data for the rad50 strain (AID 155).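 Further: 0% = growth of vehicle-only cultures of the same strain.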 The settings on record: S. cerevisiae rad50 strain growth inhibition, hits give high values. In a few lines:
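Inhibition values express reduced yeast growth in compound-treated cultures relative to vehicle-treated controls.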

Assay [2] in a line: NCI Yeast Anticancer Drug Screen. Data for the mec2-1 strain (AID 157). As to conditions: S. cerevisiae mec2-1 strain, hits give high values. In a few lines: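 Test agents were screened against the mec2-1 yeast strain, with defined DNA repair or cell cycle alteration. Growth was scored as inhibition against vehicle-only controls.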
Assay [3] is described as follows: NCI Yeast Anticancer Drug Screen. Data for the sgs1 mgt1 strain (AID 161).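 Further: 0% = growth of cultures given vehicle only.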 As to conditions: S. cerevisiae sgs1 mgt1 strain, hits give high values. In a few lines: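 Inhibition of yeast growth, normalised to vehicle-treated controls, is reported for a strain bearing genetic alterations in DNA damage repair.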
A short description of assay [4]: NCI Yeast Anticancer Drug Screen. Data for the cln2 rad14 strain (AID 165).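 Further: 0% = growth equal to vehicle treated cultures.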 As to conditions: S. cerevisiae cln2 rad14 strain, hits give high values. In a few lines:
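Growth of compound-exposed yeast (cln2 rad14 genotype) measured and expressed as inhibition relative to vehicle.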

The nature of assay [5]: NCI Yeast Anticancer Drug Screen. Data for the bub3 strain (AID 167). The settings on record: S. cerevisiae bub3 mutant strain, hits give high values. In a few lines:
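Steps: expose the mutant yeast strain to compound; grow alongside vehicle-treated cultures; measure growth; express inhibition against the vehicle cultures.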

Assay [6] can be described thus: NCI Yeast Anticancer Drug Screen. Data for the mlh1 rad18 strain (AID 175). As to conditions: S. cerevisiae mlh1 rad18 strain growth inhibition, hits give high values. In a few lines:
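In this whole-cell yeast screen, a strain with altered DNA damage repair is challenged with compound, and its growth is measured against matched vehicle-treated controls.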

[7] abbreviates: at 5.0 µM (retest, dose inferred, filed as 0.5).
[8] abbreviates: at 50.0 µM (retest, dose inferred, filed as 5.0).

SMILES strings stand for the structures. About 79,000 compounds went through this panel and 15% of them were active in at least one assay; those are over-represented in the sample as a whole. Values without a mark were called inactive. The source made the active and inactive calls. No stated cut-off is given here; in the data, active means growth inhibition above about 70%; inactive means the rest.

Regarding `COC1/C=C\C=C(/C)C(=O)Nc2cc3nc4cc(Br)ccc4oc-3c(c2=O)CC(C)CC(OC)C(O)C(C)/C=C(\C)C1OC(N)=O` (stereo not given), the growth inhibition in assay [1] (setting [7]) was 54%; in assay [1] (setting [8]), 95% (active); in assay [1] (at 50.0 µM), 90.2% (active); in assay [2] (setting [7]), 81% (active); in assay [2] (setting [8]), 96% (active); in assay [2] (at 50.0 µM), 92% (active). The growth inhibition was 46% in assay [3] (setting [7]); 94% (active) in assay [3] (setting [8]); 89.9% (active) in assay [3] (at 50.0 µM); 50% in assay [4] (setting [7]); 96% (active) in assay [4] (setting [8]); 83.2% (active) in assay [4] (at 50.0 µM). The growth inhibition in assay [5] (setting [7]) was 79% (active); in assay [5] (setting [8]), 96% (active); in assay [5] (at 50.0 µM) it was 91.8% (active); in assay [6] (setting [7]), 81% (active); in assay [6] (setting [8]) it was 95% (active); in assay [6] (at 50.0 µM), 89.4% (active).

Regarding `c1ccc(SSc2ccccn2)nc1`, the growth inhibition in assay [1] (setting [7]) is 17%; in assay [1] (setting [8]), 99% (active); in assay [1] (at 50.0 µM), 96.5% (active); in assay [2] (setting [7]), 69%; in assay [2] (setting [8]), 99% (active); in assay [2] (at 50.0 µM), 99.7% (active). Further, the growth inhibition in assay [3] (setting [7]) is 49%; in assay [3] (setting [8]), 99% (active); in assay [3] (at 50.0 µM), 53.1%; in assay [4] (setting [7]), 0%; in assay [4] (setting [8]), 99% (active); in assay [4] (at 50.0 µM) it was 99.5% (active). The growth inhibition in assay [5] (setting [7]) was 50%; in assay [5] (setting [8]) it was 99% (active); in assay [5] (at 50.0 µM) it was 99.5% (active); in assay [6] (setting [7]) it was 62%; in assay [6] (setting [8]), 99% (active); in assay [6] (at 50.0 µM), 99.5% (active).

As to `COC(=O)CC1c2cc(OC)c3cccc(OC)c3c2CCC1(C)C(=O)OC` (stereo not given), the growth inhibition is 94% (active) in assay [1] (setting [7]); 89% (active) in assay [1] (setting [8]); 45.8% in assay [1] (at 50.0 µM); 94% (active) in assay [2] (setting [7]); 90% (active) in assay [2] (setting [8]); 18.4% in assay [2] (at 50.0 µM). Also, the growth inhibition in assay [3] (setting [7]) was 95% (active); in assay [3] (setting [8]), 95% (active); in assay [3] (at 50.0 µM), 93.2% (active); in assay [4] (setting [7]), 91% (active); in assay [4] (setting [8]), 90% (active); in assay [4] (at 50.0 µM) it was 73% (active). In addition, the growth inhibition is 95% (active) in assay [5] (setting [7]); 90% (active) in assay [5] (setting [8]); 77.2% (active) in assay [5] (at 50.0 µM); 94% (active) in assay [6] (setting [7]); 91% (active) in assay [6] (setting [8]); 13.7% in assay [6] (at 50.0 µM).

`CCn1c2nc(=O)n(C)c(=O)c-2[n+]([O-])c2cc(C)ccc21`: the growth inhibition in assay [1] (setting [7]) was 16%; in assay [1] (setting [8]), 70% (active); in assay [1] (at 50.0 µM), 70.5% (active); in assay [2] (setting [7]), 8%; in assay [2] (setting [8]), 33%; in assay [2] (at 50.0 µM) it was 26.4%. For the same compound, the growth inhibition in assay [3] (setting [7]) was 4%; in assay [3] (setting [8]), 27%; in assay [3] (at 50.0 µM) it was 44.5%; in assay [4] (setting [7]) it was -2%; in assay [4] (setting [8]), 7%; in assay [4] (at 50.0 µM), 25.1%. Besides, the growth inhibition in assay [5] (setting [7]) was -1%; in assay [5] (setting [8]), 13%; in assay [5] (at 50.0 µM) it was 14.9%; in assay [6] (setting [7]), 0%; in assay [6] (setting [8]), 49%; in assay [6] (at 50.0 µM), 10.8%.

Take `CCC1CN2CCc3cc(OC)c(OC)cc3C2CC1CC1c2cc(OC)c(OC)cc2CCN1C(=O)C(Cc1c[nH]c2ccccc12)NC(=O)OC(C)(C)C` (stereo not given): the growth inhibition in assay [1] (setting [7]) was -4%; in assay [1] (setting [8]), 97% (active); in assay [1] (at 50.0 µM) it was 96.8% (active); in assay [2] (setting [7]) it was -6%; in assay [2] (setting [8]), 98% (active); in assay [2] (at 50.0 µM) it was 88.3% (active). Moreover, the growth inhibition was -5% in assay [3] (setting [7]); 49% in assay [3] (setting [8]); 53% in assay [3] (at 50.0 µM); -13% in assay [4] (setting [7]); 98% (active) in assay [4] (setting [8]); 93.5% (active) in assay [4] (at 50.0 µM). The growth inhibition was -5% in assay [5] (setting [7]); 98% (active) in assay [5] (setting [8]); 59.5% in assay [5] (at 50.0 µM); -3% in assay [6] (setting [7]); 98% (active) in assay [6] (setting [8]); 93.8% (active) in assay [6] (at 50.0 µM).

For `CCOC(=O)Cc1cc(=O)oc2c(CN3CCN(c4ccc(C)cc4)CC3)c(O)ccc12`, the growth inhibition in assay [1] (setting [7]) is 3%; in assay [1] (setting [8]) it was 55%; in assay [1] (at 50.0 µM) it was 60.8%; in assay [2] (setting [7]), 3%; in assay [2] (setting [8]) it was 77% (active); in assay [2] (at 50.0 µM) it was 51.7%. Further, the growth inhibition is -1% in assay [3] (setting [7]); 87% (active) in assay [3] (setting [8]); 38.2% in assay [3] (at 50.0 µM); 8% in assay [4] (setting [7]); 74% (active) in assay [4] (setting [8]); 1.2% in assay [4] (at 50.0 µM). In addition, the growth inhibition in assay [5] (setting [7]) is 7%; in assay [5] (setting [8]), 86% (active); in assay [5] (at 50.0 µM), 26.8%; in assay [6] (setting [7]) it was 3%; in assay [6] (setting [8]), 81% (active); in assay [6] (at 50.0 µM) it was 78.8% (active).

For `COC(=O)c1nc(=S)[nH]c(C(=O)OC)c1C(=O)c1ccc([N+](=O)[O-])cc1`, the growth inhibition is 5% in assay [1] (setting [7]); 84% (active) in assay [1] (setting [8]); 96.8% (active) in assay [1] (at 50.0 µM); -8% in assay [2] (setting [7]); 64% in assay [2] (setting [8]); 49.4% in assay [2] (at 50.0 µM). The growth inhibition in assay [3] (setting [7]) was -5%; in assay [3] (setting [8]), 80% (active); in assay [3] (at 50.0 µM), 96.5% (active); in assay [4] (setting [7]) it was 2%; in assay [4] (setting [8]) it was 70% (active); in assay [4] (at 50.0 µM), 31.1%. Further, the growth inhibition is 5% in assay [5] (setting [7]); 93% (active) in assay [5] (setting [8]); 61.1% in assay [5] (at 50.0 µM); -2% in assay [6] (setting [7]); 93% (active) in assay [6] (setting [8]); 91% (active) in assay [6] (at 50.0 µM).

`CC(CC(C)[C@H]1CCC2[C@H]3C(CC[C@@]21C)[C@@]1(C)CCC(O)C[C@H]1C[C@@H]3O)C(=O)O` (stereo not given in full): the growth inhibition in assay [1] (setting [7]) is 10%; in assay [1] (setting [8]), 97% (active); in assay [1] (at 50.0 µM), 98.4% (active); in assay [2] (setting [7]) it was -7%; in assay [2] (setting [8]), 98% (active); in assay [2] (at 50.0 µM), 97.5% (active). Also, the growth inhibition in assay [3] (setting [7]) is -4%; in assay [3] (setting [8]), 97% (active); in assay [3] (at 50.0 µM), 98.7% (active); in assay [4] (setting [7]) it was -4%; in assay [4] (setting [8]), 99% (active); in assay [4] (at 50.0 µM) it was 97.1% (active). In addition, the growth inhibition in assay [5] (setting [7]) was -20%; in assay [5] (setting [8]), 98% (active); in assay [5] (at 50.0 µM), 99% (active); in assay [6] (setting [7]) it was 14%; in assay [6] (setting [8]) it was 98% (active); in assay [6] (at 50.0 µM), 98.2% (active).

Take `O=C1c2ccccc2/C=C\C(c2ccccc2)=N/N1c1ccccc1Cl`: the growth inhibition in assay [1] (setting [7]) is 7%; in assay [1] (setting [8]), 52%; in assay [1] (at 50.0 µM), 84.8% (active); in assay [2] (setting [7]), 0%; in assay [2] (setting [8]), 69%; in assay [2] (at 50.0 µM) it was 83.5% (active). Moreover, the growth inhibition in assay [3] (setting [7]) is 9%; in assay [3] (setting [8]) it was 81% (active); in assay [3] (at 50.0 µM), 83.8% (active); in assay [4] (setting [7]) it was -2%; in assay [4] (setting [8]), 37%; in assay [4] (at 50.0 µM), 60.2%. Further, the growth inhibition in assay [5] (setting [7]) was -4%; in assay [5] (setting [8]) it was 52%; in assay [5] (at 50.0 µM), 85.2% (active); in assay [6] (setting [7]) it was 7%; in assay [6] (setting [8]), 48%; in assay [6] (at 50.0 µM), 84.7% (active).

`CC(C)(C)c1ccc(C(C)(C)C)cc1`: the growth inhibition was 1% in assay [1] (setting [7]); 3% in assay [1] (setting [8]); -10.7% in assay [1] (at 50.0 µM); -5% in assay [2] (setting [7]); -4% in assay [2] (setting [8]); 6.55% in assay [2] (at 50.0 µM). Besides, the growth inhibition in assay [3] (setting [7]) is 1%; in assay [3] (setting [8]), -9%; in assay [3] (at 50.0 µM), -20.4%; in assay [4] (setting [7]), 4%; in assay [4] (setting [8]), -7%; in assay [4] (at 50.0 µM), 50.8%. The growth inhibition in assay [5] (setting [7]) was 5%; in assay [5] (setting [8]), 13%; in assay [5] (at 50.0 µM), 3%; in assay [6] (setting [7]) it was -2%; in assay [6] (setting [8]), 1%; in assay [6] (at 50.0 µM) it was 1.55%.

The values above are taken from PubChem BioAssay (NCI).
